Screening results deposited in PubChem BioAssay by National Center for Advancing Translational Sciences (NCATS).
KB-V1 cytotox: KB-V1 MDR subline cytotoxicity; KB-V1 MDR cells viability, CellTiter-Glo, 72 h; Potency, µM (titrated, usually from 46.1 µM), most hits filed as cytotoxic; 400,000 tested, 3.4% active; further: potency means the concentration at half of the fitted maximal effect; nearly all actives have a fitted effect of over 60% in size
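Compound-treated KB-V1 multidrug-resistant cells, 72 h, 37 degrees C; viability by CellTiter-Glo. Fitted qHTS curves give the values.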
A549 viability: A549 cytotoxicity, counter-screen for Nrf2 inhibitors; AID 504648; Potency, µM (titrated, usually from 46 µM), without a hit: at the highest dose activity change, negative = cytotoxicity, hits mostly inhibitors; A549 ARE-Fluc cells, CellTiter-Fluor viability, 18-24 h; 390,000 tested, 0.16% active; further: potency means the concentration at half of the fitted maximal effect
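A549 ARE-Fluc cells in 5% FBS OPTI-MEM, 5000 cells/well, rested 2 h then exposed to compounds in concentration-response for 18-24 h at 37 °C. Viability by CellTiter-Fluor fluorescence (Ex 405/Em 525) after 30 min; luciferase luminescence (BugLite, 15 min, RT) read afterwards.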
Nrf2 block: blocks Nrf2 signaling | A549 ARE-Fluc reporter, luciferase luminescence, 18-24 h | Potency, µM (top dose mostly 46 µM), without a hit: at the highest dose activity change, negative = inhibition, hits mostly inhibitors | 360,000 tested, 2.1% active; further: potency means the concentration at half of the fitted maximal effect; nearly all actives have a fitted effect of over 60% in size
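A549 ARE_Fluc cells (5000/well, 5% FBS OPTI-MEM) pre-incubated 2 h, then treated with compounds 18-24 h at 37C/5% CO2 in concentration-response. CellTiter-Fluor viability read first; BugLite luciferase luminescence after 15 min at room temperature gives Nrf2 activity.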
KB-3-1 tox: kills parental KB-3-1 adenocarcinoma cells | AID 1347075 | Potency, µM (doses to about 46.1 µM), hits mostly cytotoxic | KB-3-1 viability, CellTiter-Glo ATP luminescence, 72 h | 400,000 tested, 1.4% active; further: potency means the concentration at half of the fitted maximal effect; nearly all actives have a fitted effect of over 60% in size
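Cytotoxicity measured as CellTiter-Glo luminescence after 72 h at 37 C. Compound titrations were pinned onto drug-naive KB-3-1 parental adenocarcinoma cells grown in DMEM with 10% FBS, and normalized data fitted to concentration-response curves.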
PI4K2A block: inhibitors of human PI4K2A; Q9BTU6; activity change, negative = inhibition, % at 76.9 µM; purified PI4K2A, ADP-Glo luminescence, 1 h; stronger effect = lower value; 420,000 tested, 0.13% active; AID 1346378; in the data active means activity change below about -50%; inconclusive means mostly about -30% to -49%;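 further: -100% = wells without enzyme as full effect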
Target sequence (Q9BTU6 whole entry, looked up): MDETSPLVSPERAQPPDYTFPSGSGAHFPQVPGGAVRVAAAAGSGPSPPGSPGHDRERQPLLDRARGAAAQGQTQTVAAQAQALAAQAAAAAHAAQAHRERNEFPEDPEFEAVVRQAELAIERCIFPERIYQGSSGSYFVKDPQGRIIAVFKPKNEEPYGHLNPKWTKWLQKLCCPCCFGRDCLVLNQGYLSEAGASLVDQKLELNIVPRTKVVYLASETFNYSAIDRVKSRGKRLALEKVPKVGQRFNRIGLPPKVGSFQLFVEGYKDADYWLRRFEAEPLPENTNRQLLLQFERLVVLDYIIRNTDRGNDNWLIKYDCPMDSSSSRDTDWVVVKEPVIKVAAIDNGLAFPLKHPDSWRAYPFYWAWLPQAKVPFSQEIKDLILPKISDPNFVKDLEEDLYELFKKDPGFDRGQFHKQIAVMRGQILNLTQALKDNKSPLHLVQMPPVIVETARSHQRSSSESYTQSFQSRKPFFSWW
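In this quantitative HTS, ADP production by PI4K2A was quantified luminescently after 1 h at ambient temperature; 100 microM adenosine served as plate-quality control.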
Giardia killer: kills Giardia lamblia. Giardia lamblia trophozoite viability. activity change, % at 7.66 µM, hits read low. 340,000 tested, 0.15% active. AID 540267; in the data active means activity change below about -80%; inconclusive means between about -30% and that limit;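 further: parasites exposed to compound for two days anaerobically before the ATP read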
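Compounds were tested on trophozoites seeded at 100 cells/well and held 48 hrs at 37 deg C anaerobically. An ATP-based luminescent kit measured the remaining live cells.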
An asterisk follows results filed as active; i = inactive; ? = inconclusive; . = no result shown; [ ] = another dose, or the depositor's remark. In the library only some 5.7% were active in any assay of this set; here they are far more common. Unless noted, the call rests on the fitted dose curve; in most records, active means well fitted curve in the direction sought with a large enough effect; inconclusive means small, poorly fitted or top-dose-only effect, or another doubt; inactive means no such curve, though single readings can be large; an effect the other way counts as inactive or inconclusive. Unless noted, on the % scale 0 is the no-effect control and ±100 the full control effect.

SMILES	KB-V1 cytotox	A549 viability	Nrf2 block	KB-3-1 tox	PI4K2A block	Giardia killer
Cc1ccc(F)cc1C(=O)N(Cc1ccccn1)CC1CCCO1 (centres undefined)	.	.	.	.	-2	.
CC/C(=N/NC(=O)c1ccc(Br)o1)c1ccc(Cl)cc1	15µM*	1%	1%	i	3	1
O=C(Nc1ccc(Br)cc1)OCCN1CCCC12CCC(c1ccccc1)CC2 (centres undefined)	.	.	.	.	-3	.
O=C(Nc1ccc(F)cc1)c1cc(S(=O)(=O)N2CCOCC2)cs1	i	-7%	-2%	i	-8	-5
CCCCCC(=O)NC1CCCCN(Cc2cccc(Cl)c2)C1=O (centres undefined)	.	.	.	.	0	.
c1c[nH]c(CNc2ncnc3ccc(-c4ccc5c(c4)OCO5)cc23)n1	.	8%	6%	.	.	.
CC(C)CC(=O)Nc1c(C(=O)N2CCN(c3ccccc3F)CC2)oc2ccccc12	.	-12%	26µM*	.	-4	.
COc1cccc(-c2nnc(NC(=O)c3ccc(S(=O)(=O)N4CCOCC4)cc3)o2)c1	?	-23%	12µM*	5.8µM*	-7	-29
Cc1ccc2nc(-c3ccccc3)cc(C(=O)NNC(=O)c3csc(N4CCOCC4)n3)c2c1	21µM*	-13%	?	i	2	-3
O=S(=O)(c1ccc(Cl)c(NC(=S)N/N=C/c2ccc(O)cc2)c1)N1CCOCC1	21µM*	-23%	16µM*	?	-4	-3
CCOC(=O)C(CN1CCCC1)c1ccccc1 (centres undefined)	?	1%	-1%	i	-5	-6
Cc1ccc(-c2nnc(SCC(=O)N/N=C/c3ccc(C)s3)n2-c2ccc(C)cc2)cc1	?	?	21µM*	?	7	11
O=c1[nH]nc(CNc2cccc(C(F)(F)F)c2)c2ccccc12	i	0%	13µM*	i	1	?
Cn1c(=O)n(Cc2ccccc2)c(=O)c2c1nc1n2CCCN1CCc1ccccc1	2.3µM*	-25%	29µM*	i	-1	-5
COc1cc2c(cc1OC)C(c1c(Cl)cccc1Cl)=NCC2	?	.	.	21µM*	-4	.
CCOC(=O)c1sc2nc(CC(=O)OC)nc(NCCN(CC)CC)c2c1C	9.2µM*	2%	-6%	i	-1	21
CN(C)CCCN1C(=O)c2oc3ccc(Cl)cc3c(=O)c2C1c1cccnc1 (centres undefined)	i	0%	0%	i	-5	-3
O=C(NNC(=S)Nc1ccc(F)cc1)c1cccc([N+](=O)[O-])c1	i	6%	?	i	-10	17
NC(=O)COC(=O)c1c2c(nc3ccccc13)CCCCC2	?	0%	-22%	i	-3	4
Cc1ccc(/C=C(\NC(=O)c2ccccc2)C(=O)OCc2ccccc2)cc1	16µM*	-3%	2%	i	-2	-19
COc1ccc(-c2noc(CN(C(=O)c3ccc4c(c3)OCO4)C(C)C)n2)cc1	i	-5%	?	i	-19	-3
CCCC(=O)Nc1cc(C)c2c(=O)oc3ccccc3c2n1	18µM*	0%	19%	i	-8	-13
COc1ccc(C(F)(F)F)cc1NC(=O)C(OC(=O)CNC(=O)c1ccccc1)c1ccccc1 (centres undefined)	.	7%	12%	.	-6	.
COc1ccccc1N1CCN(C(=O)c2ccc3c(c2)nc(C)n3-c2cc(OC)c(OC)c(OC)c2)CC1	.	.	.	.	-8	.
Cc1ccc(CNC(=O)CN(c2ccc(C)cc2)S(=O)(=O)c2c(C)n[nH]c2C)cc1	i	6%	-5%	i	-1	-1
COc1ccccc1N(C1=NCCCS1)S(=O)(=O)c1ccc(C(C)(C)C)cc1	23µM*	10%	?	?	1	0
CC(C)Cc1nn2c(=O)cc(COC(=O)c3ccc(NC(=O)C4CCCCC4)cc3)nc2s1	.	2%	.	.	-1	.
